Hits are enriched below; roughly 4.6% of the tested compounds scored in any of these assays.
TRHR PAM = TRH receptor (human) allosteric enhancement. AID 493056. actives 0.66% (n = 360,000). TRHR cells, fluo-8 calcium fluorescence, EC20 TRH enhancement. P34981. enhancement, % at 2 µM; in the data active means enhancement above about 30%
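TRHR-expressing cells loaded with fluo-8 calcium dye were read kinetically (ex 480/em 530) during compound addition, then stimulated with an EC20 of TRH (10 nM final). Enhancement of the Gq-mediated intracellular calcium response was scored.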
TRHR agonist = activates the human TRH receptor. P34981. TRHR cells, calcium flux fluo-8, FDSS agonist mode. activation, % at 2 µM. actives 0.18% (n = 360,000)
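Agonist-mode FDSS calcium read (Ex 480/Em 530, 1 s cycles) in 1536-well TRHR cells with fluo-8 dye, after 10-cycle baseline and 23 nL compound addition; TRH at EC20 (10 nM final) added afterwards for the enhancer phase.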
D1 ag = agonists of human D1 dopamine receptor | AID 504660 | actives 1% (n = 360,000) | P21728 | activation, % at 2 µM | HEK293 T-REx D1 cells, calcium flux, agonist mode
Target sequence (P21728 whole entry, looked up): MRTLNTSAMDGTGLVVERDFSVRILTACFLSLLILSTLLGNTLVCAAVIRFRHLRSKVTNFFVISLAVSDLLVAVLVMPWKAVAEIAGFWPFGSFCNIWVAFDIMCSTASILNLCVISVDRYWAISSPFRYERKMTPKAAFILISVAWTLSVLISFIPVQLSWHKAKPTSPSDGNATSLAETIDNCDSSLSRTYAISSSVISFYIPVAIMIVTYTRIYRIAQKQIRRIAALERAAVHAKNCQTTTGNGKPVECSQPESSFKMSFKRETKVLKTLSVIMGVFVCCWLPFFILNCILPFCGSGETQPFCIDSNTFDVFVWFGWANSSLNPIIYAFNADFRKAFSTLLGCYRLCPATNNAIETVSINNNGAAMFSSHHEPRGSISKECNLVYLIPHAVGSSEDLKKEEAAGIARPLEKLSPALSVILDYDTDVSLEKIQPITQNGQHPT
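Agonism was scored from calcium flux recorded over 180 s (1 read/s) after pintool compound addition, following a 10-cycle baseline. Cells were inducible force-coupled HEK293 TREx D1, plated overnight at 30 C and loaded with no-wash calcium dye.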
D1 PAM = enhances dopamine response at the human D1 receptor. P21728. HEK293 TREx D1 cells, calcium flux, dopamine EC20 potentiation. potentiation, % at 10 µM. actives 0.036% (n = 360,000). AID 504651; in the data active means potentiation above about 30%
D1 antag = human D1 dopamine receptor antagonism; HEK293 TREx D1 cells, calcium flux, dopamine EC80; stronger effect = lower value; activity change, negative = inhibition, % at 10 µM; actives 3.2% (n = 360,000); AID 504652; in the data active means activity change below about -30%
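HEK293 T-REx cells expressing inducible, force-coupled D1 receptor; no-wash Ca dye, 30–90 min RT. Cmpd → 180 s read at 1 Hz → EC80 DA → 180 s read.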
Large screens that a line does not name were inactive. Unless noted, no stated cut-off is given here; in the data, active means activation above about 30%; inactive means the rest.

COCCNc1ncnc2c1[nH]c1ccccc12	D1 antag -37
CSc1ncccc1C(=O)NNC(=O)c1ccc(NS(=O)(=O)c2cccs2)cc1	D1 antag -45
CCC(C)c1ccc(NC(=O)Nc2cccnc2)cc1 (stereo not given)	D1 antag -30
Cc1cc2nc(C)c(=O)n(C)c2cc1C	D1 antag -38
O=C(CC(=O)Nc1ccccc1[N+](=O)[O-])Nc1ccccc1[N+](=O)[O-]	D1 antag -34.1
O=S1(=O)[C@H]2C[C@@H]3CC[C@]2(CN1Cc1cccc(F)c1)O3	D1 antag -46.5
CCOc1ccc2c(c1)NC(c1ccc(OCC)c(OCC)c1)=NC(c1ccc(F)cc1)=N2	none
CC(C)c1ccc(C(O)c2nc3ccccc3n2C)cc1 (stereo not given)	D1 antag -36
O=C(NCCN1CCOCC1)c1ccc2c(c1)N(Cc1cccc(F)c1)C(=O)c1ccccc1S2	none
O=C(c1ccc2c(c1)OCO2)N1CCC2(CC1)Oc1ccc(Cl)cc1C(=O)C21CC(c2ccc(Cl)cc2)=NO1 (stereo not given)	none
Cc1cccnc1NC(=O)C1CCN(S(=O)(=O)c2ccc3c(c2)CCC(=O)N3)CC1	D1 antag -43
COc1cc(NC(=O)c2c(C)nn(-c3ccc(F)cc3)c2-n2cccc2)cc(OC)c1	TRHR agonist 42
CC(C)n1cc(CN2CCC(C(=O)Nc3ccc(Oc4ccccc4F)cc3)CC2)cn1	D1 ag 105, D1 antag -62
CC(C)c1ccc(S(=O)(=O)N2CCN(C(=O)c3cccc(F)c3)CC2)cc1	D1 antag -68
CCc1nn(C(CC)C(=O)NCc2ccc(OC)c(OC)c2)c(=O)c2cc3oc(C)cc3n12 (stereo not given)	TRHR PAM 41.3
CCN(CC(=O)Nc1sc2c(c1C#N)CCCC2)Cc1nc2ccccc2c(=O)[nH]1	none
CN(C(=O)c1cc2sccc2n1C)C1CCCCC1	D1 antag -35
O=C(CSc1nc2ccccc2s1)NCC1CCCO1 (stereo not given)	D1 antag -33
CC[n+]1ccc2cc(OC)c(OC)cc2c1Cc1ccc(OC)c(OC)c1	D1 antag -49
CC(=O)c1ccc(NC(=O)CSc2nnc3c(n2)[nH]c2ccccc23)cc1	D1 antag -37
O=C(CN(CC1CCCO1)C(=O)CNS(=O)(=O)c1ccc(Cl)cc1)NCc1ccco1 (stereo not given)	none
CCOc1ccc(NS(=O)(=O)c2ccc(C(=O)NCC3(N(C)C)CCCCC3)cc2)cc1	none
O=C(NCCc1ccc(Cl)cc1)Nc1ccc(Cl)cc1	D1 antag -34.4
CC1=C(C)CC(C(=O)NCC(=O)c2ccccc2)C(C(=O)O)C1 (stereo not given)	none
CC(C)CCNC(=O)Cn1c(-c2cccs2)cc2cc(F)ccc21	none
Cc1nonc1OCCN1CCN(c2ccc([N+](=O)[O-])cc2)CC1	D1 antag -40
Cc1cc(C)c2c(=O)n(CC(=O)Nc3ccc(Br)c(C)c3)sc2n1	D1 antag -49
CCOC(=O)c1cnc2ccc(Cl)cc2c1Nc1ccc(OCC)cc1	D1 antag -58
CC(C)C(NC(=O)c1ccc(Cl)cc1Cl)C(=O)NCCc1ccccn1 (stereo not given)	none
O=C(Nc1ccc(N2CCCC(O)C2)cc1)c1snc2c(=O)[nH]cnc12 (stereo not given)	none
COc1ccc(Br)cc1CN1CCCC(C(=O)N2CCCCCC2)C1 (stereo not given)	D1 antag -33.7
CN1/C(=C\C(=O)COC(=O)c2ccccc2O)C(C)(C)c2ccccc21	none
Cc1ccc(C(=O)NCCc2nnc3c(C(F)(F)F)cc(Cl)cn23)o1	D1 antag -33
CCOC(=O)c1c(NC(=O)COC(=O)/C=C/c2ccco2)sc2c1CC(C)(C)NC2(C)C	none
Cc1cc(-c2nc3ccccc3[nH]2)ccc1N	none
CC(=O)c1ccc(S(=O)(=O)N2CCN(C(=O)c3ccc(-n4cncn4)c([N+](=O)[O-])c3)CC2)cc1	D1 antag -50
COc1ccc(NC(=O)CN(c2ccc([N+](=O)[O-])cc2)S(=O)(=O)c2ccccc2)cc1	D1 ag 33
Cc1c(NC(=O)CC(C)C)c(=O)n(-c2ccccc2)n1C	none
Clc1ccc(OCCCN2CCCCC2)c(Br)c1	D1 antag -62
